Compounds with a hit are over-represented: about 2.4% of the library has one in this group of screens.
Cruzain Triton = cruzain (T. cruzi) inhibition with detergent; P25779; purified cruzain, Z-FR-AMC fluorescence, 0.01% Triton; Potency, µM, usual class: inhibitors; 0.43% of 200,000 active; also: nearly all actives have a fitted effect of over 40% in size
Target sequence (P25779 123-467 limits assumed): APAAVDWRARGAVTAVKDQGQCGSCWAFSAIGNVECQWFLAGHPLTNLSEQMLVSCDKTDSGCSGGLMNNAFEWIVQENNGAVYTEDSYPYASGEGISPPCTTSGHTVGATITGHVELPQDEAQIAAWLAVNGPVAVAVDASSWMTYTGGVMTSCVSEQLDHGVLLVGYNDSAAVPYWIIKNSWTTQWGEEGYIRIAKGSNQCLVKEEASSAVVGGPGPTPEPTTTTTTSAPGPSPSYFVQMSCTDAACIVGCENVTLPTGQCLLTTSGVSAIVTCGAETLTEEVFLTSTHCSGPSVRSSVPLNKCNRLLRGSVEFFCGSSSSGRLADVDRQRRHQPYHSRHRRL
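Steps: dispense cruzain (1.5 nM final) in acetate buffer pH 5.5 with DTT and 0.01% Triton X-100; pin-transfer compounds; incubate 15 min RT; add Z-FR-AMC (2 uM final); read fluorescence every 30 s, using the 60 s intensity change.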
Cruzain inh noDet = inhibitors of Trypanosoma cruzi cruzain without detergent; purified cruzain, Z-FR-AMC fluorescence, no detergent; Potency, µM, usual class: inhibitors; 2.3% of 200,000 active; P25779; AID 1476; also: nearly all actives have a fitted effect of over 40% in size
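Purified cruzain at 1.5 nM, pre-incubated 15 min with compound at room temperature in 100 mM sodium acetate pH 5.5, 5 mM DTT, 0.00005% Triton X-100. Reaction started with 2 uM Z-FR-AMC; AMC fluorescence increase over 60 s gives rate.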
Numbers stand for hits; . = inactive; ? = inconclusive. Calls follow the shape of the dose curve; as a rule, active = well fitted curve in the direction sought with a large enough effect; inconclusive = small, poorly fitted or top-dose-only effect, or another doubt; inactive = no such curve, though single readings can be large; an effect the other way counts as inactive or inconclusive.

SMILES	Cruzain Triton	Cruzain inh noDet
Cc1cccc(N2CC(C(=O)Nc3nnc(SCC(=O)Nc4cc(C)on4)s3)CC2=O)c1 (stereo not drawn)	.	10µM
O=C(Nc1ccc(Cl)cc1)c1ccc2c(c1)N(Cc1ccccc1)CCS2	.	32µM
CN(C)C(=O)n1nnnc1Cc1ccc(-c2ccccc2)cc1	.	.
CCC(C)C(=O)Nc1nc(C)c(-c2csc(Nc3ccc(Cl)cc3)n2)s1 (stereo not drawn)	.	3.98µM
O=C(Cn1cnc2ccccc2c1=O)Nc1ccc2c(c1)CCC2	.	.
COc1ccc(C(=O)COC(=O)c2ccc(NC(=O)c3ccccc3)cc2)cc1	.	12.6µM
O=C(NCCc1ccc(Cl)cc1)c1ccc2c(c1)N(Cc1cccc(Cl)c1)C(=O)c1ccccc1S2(=O)=O	.	10µM
CS(=O)(=O)c1ccc(Sc2nc3ccccc3s2)c([N+](=O)[O-])c1	.	.
CN(c1ccccc1)S(=O)(=O)c1ccc(NC(=S)NC(=O)C2CC2)cc1	.	.
CCOc1ccc(-n2c(=O)c3c4c(sc3n(Cc3cccc(C)c3)c2=O)CCCC4)cc1	.	.
COc1ccc(Nc2nnc(SCC(=O)Nc3cc(C)on3)s2)cc1	.	.
COc1ccc(-c2nc3scc(CCNS(=O)(=O)c4ccccc4F)n3n2)cc1	.	.
CC(C)[N+]1(C)C2CCC1CC(OC(=O)C(CO)c1ccccc1)C2 (stereo not drawn)	.	.
O=C(NCc1ccco1)c1ccc(Cn2c(=O)c3sccc3n(Cc3cccc(F)c3)c2=O)cc1	.	25µM
CC1=C(C(=O)Nc2ccc(Cl)cc2)C(c2ccccc2C)n2ncc(C(=O)Nc3ccc(C)cc3)c2N1 (stereo not drawn)	.	31.6µM
COc1ccc(-c2cc(-c3cccs3)c(C#N)c(SCC(=O)NCc3ccco3)n2)cc1	.	7.94µM
Cc1cccc2cc(C#N)c(SCC(=O)NCC3CCCO3)nc12 (stereo not drawn)	.	.
COc1cccc(C(=O)c2cn(CC(=O)NCc3ccccc3Cl)c3nc(C)ccc3c2=O)c1	.	.
CCc1ccccc1Nc1sc(C(=O)c2ccccc2)c(N)c1S(=O)(=O)c1ccccc1	.	6.31µM
O=C(NCc1ccco1)c1nc2ccccc2s1	.	.
Cc1c(NC(=O)CSc2ccc(Cl)cc2)cccc1-c1nc2cc(Cl)ccc2o1	.	25µM
COc1cc2c(cc1NC(=O)CSCC(=O)O)oc1ccccc12	.	.
O=C(CN1CCN(c2ccc(Cl)cc2)CC1)Nc1ccc(F)cc1F	.	.
COC(=O)c1cc(NC2(c3ccccc3)C(=O)c3ccccc3C2=O)cc(C(=O)OC)c1	.	.
Cc1cccc(OCCN2CSC(=S)N(C)C2)c1	.	.
SMILES	Cruzain Triton	Cruzain inh noDet
N=C1C(c2nc(-c3ccc(F)cc3)cs2)=C(O)CN1CCCN1CCOCC1	.	.
COc1ccc(NC(=O)c2ccc3nc(-c4ccccc4)c(-c4ccccc4)nc3c2)c(OC)c1	.	.
COc1ncc2ncc(=O)n(CCC#N)c2n1	.	.
CCCCNC(=O)CCCCCn1c(=O)[nH]c2ccccc2c1=O	.	.
CC(C)(C)C1CCc2onc(C(=O)Nc3sc4c(c3C#N)CCCC4)c2C1 (stereo not drawn)	.	.
COCCCNC(=O)CN1C(=O)COc2ccc(S(=O)(=O)N3CCCC3)cc21	.	.
O=C(Nc1cccc2ccccc12)c1nn(C23CC4CC(CC(C4)C2)C3)cc1Br	.	10µM
COc1ccc(CCn2c(N)c(S(=O)(=O)c3cccs3)c3nc4ccccc4nc32)cc1OC	.	.
O=C(NC(=S)Nc1ccc(N2CCCCC2)c(Cl)c1)c1ccc2c(c1)OCCO2	.	25.1µM
Cc1nc(N2CCOCC2)c2c(C(=O)NCCc3ccccc3)c(C)oc2n1	.	.
Cc1ccc(-c2c(C)cc3oc(=O)cc(-c4ccccc4)c3c2C)cc1	.	?
CCC(CC)C(=O)Nc1cccc(-c2nc3cccnc3s2)c1	.	.
CC(C)(C)n1ncc2c(=O)n(CC(=O)NCCc3ccccc3)cnc21	.	.
CC(C)(C)OC(=O)N1CCC(c2c(C(=O)NCCN3CCOCC3)cnn2-c2cccc(F)c2)CC1	.	.
O=S(=O)(c1ccccc1)N1CCC2(CCN(c3ncccn3)CC2)CC1	.	.
CC(C)C(NS(=O)(=O)c1cccs1)C(=O)NCCN1CCN(c2ccccc2)CC1 (stereo not drawn)	20µM	25µM
Cc1ccc(-c2[nH]nc(N)c2N=Nc2cccc(Cl)c2C)cc1	.	?
CC1(O)/C=C\C=C(\CO)C2CC(C)(C)C2(O)CC1 (stereo not drawn)	.	.
Cc1cccc(-c2cc(-c3ccccc3)nc(SCC(=O)Nc3ccccc3)c2C#N)c1	.	.
O=C(CSc1ccc(Cl)cc1)Nc1ccc(NC(=O)c2ccco2)cc1	.	10µM
